From PubChem BioAssay (EPA / NIEHS)
More than one record can exist for a structure, and the calls need not agree. The source made the active and inactive calls. Rule for the calls: active = hit-call score of the fitted dose curve at least 0.9, where 1 is the maximum; inactive = score below 0.9.

Columns and labels:
[1] = read-out: Monokine induced gamma interferon (MIG), CXCL9 (gene 4283); assay: BSK_hDFCGF_MIG: BioMAP Diversity Plus: hDFCGF Assay for Monokine induced gamma interferon (MIG) Biomarker Activity (AID 2283063); details: primary human foreskin fibroblasts; actives raise or lower the signal
Summary of the method: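 Chemicals were added to primary human foreskin fibroblast cultures, which were sampled 24 h later. MIG levels were then quantified by ELISA and responses fitted in both directions relative to DMSO.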

[2] = read-out: Matrix Metallopeptidase 1 (MMP1), MMP1 (gene 4312); assay: BSK_hDFCGF_MMP1: BioMAP Diversity Plus: hDFCGF Assay for Matrix Metallopeptidase 1 (MMP1) Biomarker Activity (AID 2283064); details: primary human foreskin fibroblasts; actives raise or lower the signal
Summary of the method: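 Primary human foreskin fibroblasts exposed to chemicals for 24 h; MMP1 measured by ELISA. Cytotoxicity tracked by SRB staining in parallel cultures; bidirectional fit relative to DMSO.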

[3] = read-out: Vascular cell adhesion molecule 1 (VCAM1), VCAM1 (gene 7412); assay: BSK_hDFCGF_VCAM1: BioMAP Diversity Plus: hDFCGF Assay for Vascular cell adhesion molecule 1 (VCAM1) Biomarker Activity (AID 2283065); details: primary human foreskin fibroblasts; actives raise or lower the signal;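 for AC50: VCAM-1 protein level quantified by ELISA after 24 h chemical exposure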
Summary of the method: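 Human foreskin fibroblast primary cells, chemical exposure 24 h; VCAM-1 by ELISA; bidirectional fit, DMSO = negative control/baseline.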

[4] = read-out: Plasminogen activator inhibitor-1 (PAI1), SERPINE1 (gene 5054); assay: BSK_hDFCGF_PAI1: BioMAP Diversity Plus: hDFCGF Assay for Plasminogen activator inhibitor-1 (PAI1) Biomarker Activity (AID 2283066); details: primary human foreskin fibroblasts; actives raise or lower the signal
Summary of the method: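 PAI-1 levels, determined by ELISA, served as the endpoint in human foreskin fibroblast cultures exposed to compound for 24 h, with DMSO as baseline.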

[5] = read-out: Intercellular Adhesion Molecule 1 (ICAM1), ICAM1 (gene 3383); assay: BSK_KF3CT_ICAM1: BioMAP Diversity Plus: KF3CT Assay for Intercellular Adhesion Molecule 1 (ICAM1) Biomarker Activity (AID 2283067); details: primary human keratinocytes with fibroblasts; actives raise or lower the signal
Summary of the method: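 ICAM-1 levels are measured by ELISA 24 h after dosing a primary human co-culture of keratinocytes and foreskin fibroblasts. Activity in either direction is fitted relative to DMSO vehicle.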

[6] = BSK_KF3CT_SRB: Viability Assessment in the BioMAP Diversity Plus: KF3CT Assay (AID 2283069); details: primary human keratinocytes with fibroblasts;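 note: total protein by sulforhodamine B staining as a cytotoxicity measure; read 24 h after compound addition; fitted for both signal gain and loss against DMSO baseline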
Summary of the method: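 Human keratinocyte and foreskin fibroblast co-culture exposed to chemical for 24 h. Total protein measured in parallel cultures by 0.1% sulforhodamine B staining after 10% TCA fixation, read at 560 nm; bidirectional fit relative to DMSO.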

[7] = read-out: C-C motif chemokine 2 (Homo sapiens) (UniProt P13500); assay: BSK_KF3CT_MCP1: BioMAP Diversity Plus: KF3CT Assay for Monocyte Chemoattractant Protein 1 (MCP1/CCL2) Biomarker Activity (AID 2283073); details: primary human keratinocytes with fibroblasts; actives raise or lower the signal
Summary of the method: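 ELISA readout of MCP-1 after 24 h chemical dosing of a human skin primary co-culture of keratinocytes and foreskin fibroblasts. Activity was fitted in both directions against DMSO.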

[8] = read-out: Matrix Metallopeptidase 9 (MMP9), MMP9 (gene 4318); assay: BSK_KF3CT_MMP9: BioMAP Diversity Plus: KF3CT Assay for Matrix Metallopeptidase 9 (MMP9) Biomarker Activity (AID 2283074); details: primary human keratinocytes with fibroblasts; actives raise or lower the signal;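 for AC50: MMP9 protein level quantified by ELISA in the co-culture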
Summary of the method: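 Human keratinocyte and foreskin fibroblast co-culture exposed to chemicals for 24 h; MMP9 biomarker measured by ELISA, bidirectional fitting relative to DMSO; cytotoxicity tracked by SRB total protein staining in parallel cultures.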

[9] = read-out: urokinase plasminogen activator (uPA), PLAU (gene 5328); assay: BSK_KF3CT_uPA: BioMAP Diversity Plus: KF3CT Assay for urokinase plasminogen activator (uPA) Biomarker Activity (AID 2283075); details: primary human keratinocytes with fibroblasts; actives raise or lower the signal
Summary of the method: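 Primary human keratinocyte/foreskin fibroblast co-culture exposed to chemical; uPA measured by ELISA at 24 h. Bidirectional fit versus DMSO, with parallel SRB total-protein staining for cytotoxicity.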

[10] = read-out: CD40, CD40 (gene 958); assay: BSK_LPS_CD40: BioMAP Diversity Plus: LPS Assay for CD40 Biomarker Activity (AID 2283076); details: primary human HUVEC with PBMC; actives raise or lower the signal
Summary of the method: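 Cells were dosed, incubated 24 h, then assayed for CD40 by ELISA. Gain or loss of signal was analysed relative to DMSO controls. The culture paired human umbilical vein endothelium with peripheral blood mononuclear cells.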

[11] = read-out: E-selectin (Homo sapiens) (UniProt P16581); assay: BSK_LPS_Eselectin: BioMAP Diversity Plus: LPS Assay for Eselectin Biomarker Activity (AID 2283077); details: primary human HUVEC with PBMC; actives raise or lower the signal
Summary of the method: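 Primary human vascular co-culture (endothelium plus PBMC) was dosed with chemical, then E-selectin quantified by ELISA at 24 h. Endpoint values derive from bidirectional curve fitting relative to DMSO.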

[12] = read-out: Interleukin-8 (IL8), CXCL8 (gene 3576); assay: BSK_LPS_IL8: BioMAP Diversity Plus: LPS Assay for Interleukin-8 (IL8) Biomarker Activity (AID 2283078); details: primary human HUVEC with PBMC; actives raise or lower the signal
Summary of the method: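 Readout is IL-8 by ELISA, taken 24 h after compounds were added to LPS-stimulated endothelial/PBMC co-cultures. Both increases and decreases relative to DMSO control were scored through bidirectional fitting.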

[13] = BSK_LPS_SRB: Viability Assessment in the BioMAP Diversity Plus: LPS Assay (AID 2283079); details: primary human HUVEC with PBMC;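 note: total protein by sulforhodamine B absorbance as a cytotoxicity measure; measured one day after compound addition; fitted in both directions against DMSO so loss or gain of signal counts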
Summary of the method: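 Readout is SRB absorbance at 560 nm (0.1% stain, TCA-fixed parallel cultures) as a total-protein cytotoxicity measure. Cells: primary human umbilical vein endothelium plus peripheral blood mononuclear cells, 24 h after chemical exposure; DMSO served as baseline.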

[14] = read-out: Interleukin-1 alpha (IL1a), IL1A (gene 3552); assay: BSK_LPS_IL1a: BioMAP Diversity Plus: LPS Assay for Interleukin-1 alpha (IL1a) Biomarker Activity (AID 2283080); details: primary human HUVEC with PBMC; actives raise or lower the signal
Summary of the method: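 ELISA read-out of IL-1 alpha from a human primary vascular co-culture (endothelium plus PBMC) under LPS, sampled 24 hours post-dosing. Activity was fitted in both directions relative to DMSO controls.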

[15] = read-out: Monocyte Chemoattractant Protein-1 (MCP1), CCL2 (gene 6347); assay: BSK_LPS_MCP1: BioMAP Diversity Plus: LPS Assay for Monocyte Chemoattractant Protein-1 (MCP1) Biomarker Activity (AID 2283081); details: primary human HUVEC with PBMC; actives raise or lower the signal;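 for AC50: secreted MCP-1 protein quantified by ELISA in culture supernatant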
Summary of the method: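 Human endothelial–PBMC co-cultures were dosed with chemical, then LPS-driven MCP-1 levels were quantified by ELISA at 24 h. Activity in either direction was fitted versus DMSO negative control.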

[16] = BSK_LPS_PGE2: BioMAP Diversity Plus: LPS Assay for Prostaglandin E2 (PGE2) Biomarker Activity (AID 2283082); details: primary human HUVEC with PBMC; actives raise or lower the signal;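 for AC50: secreted prostaglandin E2 measured by ELISA in LPS-stimulated co-culture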
Summary of the method: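 Endpoint derived from bidirectional curve fitting versus DMSO of ELISA-measured PGE2 in LPS-stimulated human primary vascular co-culture (HUVEC with PBMC) harvested at 24 h.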

[17] = read-out: Interleukin-1 alpha (IL1a), IL1A (gene 3552); assay: BSK_KF3CT_IL1a: BioMAP Diversity Plus: KF3CT Assay for Interleukin-1 alpha (IL1a) Biomarker Activity (AID 2283070); details: primary human keratinocytes with fibroblasts; actives raise or lower the signal
Summary of the method: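 Primary human keratinocyte plus foreskin fibroblast co-culture, dosed and measured at 24 h in 96-well plates. IL-1a level quantified by ELISA; bidirectional fit relative to DMSO.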

[18] = read-out: Transforming growth factor beta 1 (TGFb1), TGFB1 (gene 7040); assay: BSK_KF3CT_TGFb1: BioMAP Diversity Plus: KF3CT Assay for Transforming growth factor beta 1 (TGFb1) Biomarker Activity (AID 2283072); details: primary human keratinocytes with fibroblasts; actives raise or lower the signal
Summary of the method: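 Signal changes in either direction, relative to DMSO, define activity here. TGF-b1 is read by ELISA from a human keratinocyte-fibroblast co-culture 24 h post-dose.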

[19] = read-out: TIMP metallopeptidase inhibitor 2 (TIMP2), TIMP2 (gene 7077); assay: BSK_KF3CT_TIMP2: BioMAP Diversity Plus: KF3CT Assay for TIMP metallopeptidase inhibitor 2 (TIMP2) Biomarker Activity (AID 2283071); details: primary human keratinocytes with fibroblasts; actives raise or lower the signal
Summary of the method: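 Keratinocyte–fibroblast co-culture, 24 h exposure; TIMP-2 ELISA, DMSO-normalised bidirectional fit. Parallel SRB (0.1%, TCA-fixed, 560 nm) total-protein staining gauges cytotoxicity.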

Measured: AC50

Sequence of E-selectin (Homo sapiens) (P16581 whole entry, looked up): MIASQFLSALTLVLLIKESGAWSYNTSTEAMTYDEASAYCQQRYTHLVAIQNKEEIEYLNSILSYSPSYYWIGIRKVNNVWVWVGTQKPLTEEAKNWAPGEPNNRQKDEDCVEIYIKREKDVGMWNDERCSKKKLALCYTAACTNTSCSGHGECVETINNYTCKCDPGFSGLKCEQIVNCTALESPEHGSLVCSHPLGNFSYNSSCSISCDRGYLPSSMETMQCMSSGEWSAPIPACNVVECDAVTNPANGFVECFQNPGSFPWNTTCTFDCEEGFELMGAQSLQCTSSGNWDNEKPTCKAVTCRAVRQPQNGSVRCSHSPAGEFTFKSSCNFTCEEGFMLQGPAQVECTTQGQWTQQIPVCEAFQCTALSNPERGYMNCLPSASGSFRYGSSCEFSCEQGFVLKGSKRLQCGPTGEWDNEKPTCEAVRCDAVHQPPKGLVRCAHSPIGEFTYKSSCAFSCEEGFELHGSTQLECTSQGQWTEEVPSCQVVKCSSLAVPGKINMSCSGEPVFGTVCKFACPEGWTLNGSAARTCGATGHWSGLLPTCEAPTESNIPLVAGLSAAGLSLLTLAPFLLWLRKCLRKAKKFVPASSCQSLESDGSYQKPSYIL

CCOP(=O)(OCC)OC(=CCl)c1ccc(Cl)cc1Cl
inactive: [5] | [11] | [12] | [13] | [14] | [15] | [16]
active: [1] 30.7 µM | [2] 31.5 µM | [3] 36.8 µM | [4] 24.7 µM | [6] 35.2 µM | [7] 20 µM | [8] 31.9 µM | [9] 33.2 µM | [10] 20 µM

Cc1c([N+](=O)[O-])c(C)c([N+](=O)[O-])c(C(C)(C)C)c1[N+](=O)[O-]
active: [4] 29.5 µM | [7] 34 µM | [8] 31.1 µM | [14] 11.4 µM
inactive: [1] | [2] | [3] | [5] | [6] | [17] | [18] | [9] | [10] | [11] | [12] | [13] | [15] | [16]

CN(C)C(=S)S
active: [1] 21.6 µM | [2] 36.9 µM | [3] 11.2 µM | [4] 33.6 µM
inactive: [5] | [6] | [8] | [9] | [10] | [11] | [12] | [13] | [14] | [15] | [16]

CCOC(=O)CC(=O)CCl
active: [1] 20 µM | [3] 20 µM | [10] 20 µM | [12] 31.9 µM | [14] 31.1 µM | [15] 26.1 µM | [16] 29 µM
inactive: [2] | [4] | [5] | [6] | [7] | [8] | [9] | [11] | [13]

CCOP(=S)(OCC)OP(=S)(OCC)OCC
active: [3] 30.4 µM
inactive: [1] | [2] | [4] | [5] | [6] | [17] | [7] | [8] | [9] | [10] | [11] | [12] | [13] | [14] | [15] | [16]

O=C(CCl)NCO
inactive: [1] | [2] | [3] | [4] | [5] | [6] | [7] | [8] | [9] | [10] | [11] | [13] | [14] | [15] | [16]
active: [12] 0.0625 µM

Cc1cc(Cl)ccc1N
inactive: [1] | [2] | [3] | [4] | [5] | [6] | [17] | [7] | [8] | [9] | [10] | [11] | [12] | [13] | [14] | [15] | [16]

OC(Cc1ccccc1Cl)(Cn1cncn1)C1(Cl)CC1 (centres undefined)
active: [16] 2.02 µM
inactive: [1] | [2] | [3] | [4] | [5] | [6] | [19] | [7] | [8] | [9] | [10] | [11] | [12] | [13] | [14] | [15]

C=CC(Cl)CCl (centres undefined)
active: [9] 0.0169 µM
inactive: [1] | [2] | [3] | [4] | [5] | [6] | [7] | [8] | [10] | [11] | [12] | [13] | [14] | [15] | [16]

OCCCCO
inactive: [1] | [2] | [3] | [4] | [5] | [6] | [19] | [8] | [9] | [10] | [11] | [12] | [13] | [14] | [15] | [16]

O=[N+]([O-])c1cccc2ccccc12
inactive: [1] | [2] | [3] | [4] | [5] | [6] | [7] | [8] | [9] | [10] | [11] | [12] | [13] | [14] | [15] | [16]

O=S(=O)(C(Cl)(Cl)Cl)C(Cl)(Cl)Cl
inactive: [16]
active: [1] 2.36 µM | [2] 2.8 µM | [3] 2.02 µM | [4] 1.11 µM | [5] 2.15 µM | [6] 2.48 µM | [7] 2.37 µM | [8] 2.22 µM | [9] 3.52 µM | [10] 1.51 µM | [11] 2.4 µM | [12] 2.88 µM | [13] 5.31 µM | [14] 1.6 µM | [15] 4.15 µM

O=C(Cc1ccccc1)OCCc1ccccc1
active: [14] 3.97 µM
inactive: [1] | [2] | [3] | [4] | [5] | [6] | [17] | [7] | [8] | [9] | [10] | [11] | [12] | [13] | [14] | [15] | [16]
